Measured values from PubChem BioAssay (NCATS).
Several values for one entry are separate records, joined by “and”; a condition that tells them apart may be missing. Equal values may be shown once. Records with an inconclusive call do not appear. Where a structure was tested more than once in an assay, its records may differ in their call. Activity calls are given as the source filed them. Calls come from the whole dose curve; as a rule, active = well fitted curve in the direction sought with a large enough effect; inconclusive = small, poorly fitted or top-dose-only effect, or another doubt; inactive = no such curve, though single readings can be large; an effect the other way counts as inactive or inconclusive.

What was measured:
[1] = qHTS assay for measurement of the activity of small molecule inhibitors on Zika virus induced Caspase-3 activity in human astrocytoma cells (AID 1224859); note: potency is the fitted concentration of half-maximal effect
Procedure, shortened: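 Readout is luminescence from Caspase-Glo 3/7 added after a 6 h ZIKV infection (2 FFU/cell) of compound-pretreated (1 h) SNB-19 cells; data expressed as % inhibition versus uninfected and infected wells.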

[2] = qHTS Screen of the MIPE 4.0 Collection Against Ewings Sarcoma (TC71) (AID 1259253); note: nearly all actives have a fitted effect of over 40% in size; note: potency is the fitted concentration of half-maximal effect
Procedure, shortened: (§1)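 CellTiter-Glo luminescence after 48 h compound exposure (titration) gave viability; percent activity used DMSO-treated cells as no inhibition and medium-only wells as full inhibition. Cells grown in RPMI/5% FBS, dosed 4 h post-seeding.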

[3] = qHTS Screen of the MIPE 4.0 Collection Against Ewings Sarcoma (EW8) (AID 1259255); note: nearly all actives have a fitted effect of over 35% in size; note: potency is the fitted concentration of half-maximal effect
Procedure, shortened: as §1

[4] = qHTS Screen of the MIPE 4.0 Collection Against Ewings Sarcoma (TC32) (AID 1259256); note: nearly all actives have a fitted effect of over 45% in size; note: potency is the fitted concentration of half-maximal effect
Procedure, shortened: as §1

[5] = Identifying Small Molecule Inhibitors of Pancreatic Cancer Stem Cells (SN12C, Adherent) (AID 1259358);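 note: cell survival measured after 48 h of compound exposure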; note: potency is the fitted concentration of half-maximal effect
Procedure, shortened: (§2)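 Cytotoxicity read by CellTiter-Glo luminescence after 48 h compound exposure at 37C; percent activity scaled between DMSO-treated cells and cell-free wells. Spheroid formats used cells pre-formed 14 days in stem cell media on hydrogel.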

[6] = P-glycoprotein substrates identified in KB-8-5-11 adenocarcinoma cell line, qHTS therapeutic library screen (AID 1346987); note: nearly all actives have a fitted effect of over 65% in size; note: potency is the fitted concentration of half-maximal effect
Procedure, shortened: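 In this qHTS, P-gp-rich KB-8-5-11 cells received library compounds across a concentration range. Viability was quantified by luminescence after 72 h at 37 degree C.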

[7] = NS1 protein of Zika virus - qHTS assay to identify small molecule inhibitors in human HEK 293 cells (AID 1347053); note: nearly all actives have a fitted effect of over 55% in size; note: potency is the fitted concentration of half-maximal effect
Procedure, shortened: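 Readout was TR-FRET using paired anti-NS1 antibodies after 24 h infection of HEK 293 cells with ZIKV MR766 (MOI = 0.5). Compound preceded virus by 1 h; reduced signal reflects lower NS1 expression.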

[8] = qHTS Screen of the MIPE 4.0 Collection Against Ewings Sarcoma (RDES) (AID 1259252); note: nearly all actives have a fitted effect of over 35% in size; note: potency is the fitted concentration of half-maximal effect
Procedure, shortened: as §1

[9] = Identifying Small Molecule Inhibitors of Pancreatic Cancer Stem Cells (A278, Adherent) (AID 1259361); note: nearly all actives have a fitted effect of over 35% in size
Procedure, shortened: as §2

[10] = Identifying Small Molecule Inhibitors of Pancreatic Cancer Stem Cells (A2780, Spheroid) (AID 1259357); conditions: Potency: A2780 spheroid viability;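 note: compound exposure lasted 48 h before the ATP luminescence read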; note: potency is the fitted concentration of half-maximal effect
Procedure, shortened: (§3)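 Adherent (2D) versus sphere (3D) formats; spheres generated 14 d in SCM beforehand. Compound transferred by pin tool after 4 h, 48 h incubation, CellTiter-Glo endpoint.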

[11] = Identifying Small Molecule Inhibitors of Pancreatic Cancer Stem Cells (SN12C, Spheroid) (AID 1259360); conditions: Potency: SN12C spheroid viability; note: potency is the fitted concentration of half-maximal effect
Procedure, shortened: as §3

[12] = P-glycoprotein substrates identified in KB-3-1 adenocarcinoma cell line, qHTS therapeutic library screen (AID 1346986); note: nearly all actives have a fitted effect of over 60% in size;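 note: potency is the fitted concentration of half-maximal effect; potency is for cytotoxicity meaning loss of cell viability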
Procedure, shortened: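 Dose-response cytotoxicity, KB-3-1 vs P-gp-high KB-8-5-11, no colchicine in assay medium. Read: CellTiter-Glo at 72 h.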

[13] = Identifying Small Molecule Inhibitors of Pancreatic Cancer Stem Cells (Panc1, Spheroid) (AID 1259359);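 note: compound exposure lasted 48 h before reading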; note: potency is the fitted concentration of half-maximal effect
Procedure, shortened: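 Spheroids grown 14 days in stem cell media on hydrogel-coated nonadherent plates; 2D lines seeded directly. Compounds added after 4 h attachment, 48 h at 37C, 5% CO2; CellTiter-Glo luminescence normalized to DMSO (no inhibition) and no-cell wells (full inhibition).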

Row | Structure (SMILES) | Potency [1] | Potency [2] | Potency [3] | Potency [4] | Potency [5] | Potency [6] | Potency [7] | Potency [8] | IC50 (viability decrease) [9] | Potency [10] | Potency [11] | Potency [12] | Potency [13]
1 | C[C@@H]1CN(CC(=O)Nc2ccc3c(c2)Cc2cccc(-c4cc(=O)cc(N5CCOCC5)o4)c2S3)C[C@H](C)O1 | inactive | 20.9 µM (active) | 23.5 µM (active) | 18.7 µM (active) | inactive | inactive | 18.7 µM (active) | – | – | – | – | – | –
2 | CC(C)(C)c1cc(NC(=O)Nc2ccc(-c3cn4c(n3)sc3cc(OCCN5CCOCC5)ccc34)cc2)no1 | inactive | inactive | inactive | inactive | inactive | inactive | inactive | inactive | 10.5 µM (active) | – | – | – | –
3 | CC(=O)OCCN1C(=O)c2c(C)nc3ccc(S(=O)(=O)N4CCOCC4)cc3c2C1=O | inactive | inactive | inactive | inactive | inactive | inactive | inactive | inactive | inactive | inactive | inactive | inactive | –
4 | CC(C)(C)c1cnc(CSc2cnc(NC(=O)C3CCNCC3)s2)o1 | inactive | 0.187 µM (active) | 0.148 µM (active) | 0.148 µM (active) | – | inactive | 1.32 µM (active) | 0.132 µM (active) | – | – | – | – | 0.418 µM (active)
5 | CN(C)Cc1c(C(=O)NCCOc2ccc(C(=O)NO)cc2)oc2ccccc12 | inactive | 0.935 µM (active) | 1.05 µM (active) | 0.833 µM (active) | – | 7.43 µM (active) and 4.61 µM (active) | inactive | 1.05 µM (active) | – | – | – | – | –
6 | CC(C)(O)c1cc2nc(-c3cnc(N)nc3)nc(N3CCOCC3)c2s1 | inactive | 0.132 µM (active) | 0.148 µM (active) | 0.0662 µM (active) | – | 105 nM (active) and 517 nM (active) | – | 0.059 µM (active) | – | – | – | 0.411 µM (active) | –
7 | O=C(O)c1ccc2cc(-c3ccc(O)c(C45CC6CC(CC(C6)C4)C5)c3)ccc2c1 | inactive | 0.59 µM (active) | 1.66 µM (active) | 0.372 µM (active) | 2.64 µM (active) | – | 0.59 µM (active) | 1.32 µM (active) | 0.935 µM (active) | – | – | – | –
8 | Cc1ccc2nc(NC(=O)CSc3nc4c(c(=O)n3-c3ccccc3)SCC4)sc2c1 | inactive | 20.9 µM (active) | 16.6 µM (active) | 16.6 µM (active) | – | inactive | inactive | 18.7 µM (active) | – | – | – | – | –
9 | Cc1c(Cn2c(C)nc3c(C(=O)O)cc(N4CCOCC4)cc32)cccc1C(F)(F)F | inactive | 10.5 µM (active) | 11.8 µM (active) | – | – | inactive | inactive | 14.8 µM (active) | – | – | – | inactive | –
10 | COCCn1c2c([n+](Cc3cnccn3)c1C)C(=O)c1ccccc1C2=O | 1.32 µM (active) | 0.0166 µM (active) | 0.0047 µM (active) | – | 0.0264 µM (active) | – | 0.0372 µM (active) | 0.0021 µM (active) | 0.0066 µM (active) | 0.0132 µM (active) | 0.105 µM (active) | – | inactive
11 | O=c1[nH]nc(Sc2ncc([N+](=O)[O-])s2)n1-c1ccc2c(c1)OCCO2 | inactive | 6.62 µM (active) | 2.96 µM (active) | – | – | 18.7 µM (active) | 9.35 µM (active) | 7.43 µM (active) | 26.4 µM (active) | – | – | – | 5.26 µM (active)
12 | CC(C)c1nn(-c2c(Cl)cccc2Cl)c2nc(Cc3ccc(OCCO)cc3)[nH]c(=O)c12 | inactive | 0.132 µM (active) | 0.148 µM (active) | 0.105 µM (active) | – | 118 nM (active) and 103 nM (active) | 0.166 µM (active) | 0.187 µM (active) | – | – | – | – | –
13 | N#CCNC(=O)c1ccc(-c2ccnc(Nc3ccc(N4CCOCC4)cc3)n2)cc1 | inactive | 4.69 µM (active) | 13.2 µM (active) | 16.6 µM (active) | – | 8.33 µM (active) and 5.8 µM (active) | – | 11.8 µM (active) | 13.2 µM (active) | 20.9 µM (active) | – | 3.66 µM (active) | –
14 | COc1cc2c(Oc3ccc(NC(=O)C4(C(=O)Nc5ccc(F)cc5)CC4)cc3F)ccnc2cc1OCCCN1CCOCC1 | inactive | 3.32 µM (active) | 1.32 µM (active) | 1.66 µM (active) | – | 935 nM (active) and 5.17 µM (active) | – | 16.6 µM (active) | 4.69 µM (active) | – | 23.5 µM (active) | – | –
15 | CC1(C)CCC(c2ccc(Cl)cc2)=C(CN2CCN(c3ccc(C(=O)NS(=O)(=O)c4ccc(N[C@H](CCN5CCOCC5)CSc5ccccc5)c(S(=O)(=O)C(F)(F)F)c4)cc3)CC2)C1 | inactive | 18.7 µM (active) | 29.6 µM (active) | 5.26 µM (active) | – | inactive | inactive | – | 23.5 µM (active) | 20.9 µM (active) | 16.6 µM (active) | – | –
16 | O=C1CCC[C@@H]2[C@H]3CCC[N+]4([O-])CCC[C@@H](CN12)[C@@H]34 (some centres undefined) | inactive | inactive | inactive | inactive | – | inactive | inactive | inactive | – | – | – | – | –
17 | Cn1cc(-c2ccncc2)c(-c2ccc(OCc3ccc4ccccc4n3)cc2)n1 | inactive | 16.6 µM (active) | 20.9 µM (active) | 16.6 µM (active) | – | 20.6 µM (active) | inactive | 16.6 µM (active) | – | – | – | – | –
18 | C=CC(=O)Nc1cccc(Oc2nc(Nc3ccc(N4CCN(C)CC4)cc3)ncc2Cl)c1 | inactive | 14.8 µM (active) | 2.64 µM (active) | 2.64 µM (active) | – | 3.32 µM (active) and 7.31 µM (active) | 13.2 µM (active) | 2.35 µM (active) | – | – | – | – | –
19 | CC1(C)CC(=O)c2c(C(F)(F)F)nn(-c3ccc(C(N)=O)c(NC4CCC(OC(=O)CN)CC4)c3)c2C1 (centres undefined) | inactive | 0.166 µM (active) | 0.209 µM (active) | 0.132 µM (active) | – | 662 nM (active) and 820 nM (active) | inactive | – | – | – | – | – | –
20 | O=C(O)c1ccc2c(c1)nc(Nc1cccc(Cl)c1)c1ccncc12 | inactive | 4.69 µM (active) | 7.43 µM (active) | 5.9 µM (active) | – | inactive and 14.6 µM (active) | – | 4.18 µM (active) | 16.6 µM (active) | – | – | 5.8 µM (active) | –
21 | CC[C@@H]1C(=O)N(C)c2cnc(Nc3ccc(C(=O)NC4CCN(C)CC4)cc3OC)nc2N1C1CCCC1 | inactive | 0.0743 µM (active) | 0.0372 µM (active) | 0.0469 µM (active) | – | 0.418 µM (active) | 0.0332 µM (active) | – | 0.0132 µM (active) | inactive | – | – | 0.0083 µM (active)
22 | Cn1c2cc(S(C)=O)sc2c2cnn(Cc3cccc(N)c3)c(=O)c21 (centres undefined) | inactive | inactive | inactive | inactive | inactive | inactive | inactive | inactive | inactive | – | inactive | – | –
23 | NCC(=O)Nc1ccc(-n2nc(C(F)(F)F)cc2-c2ccc3c(ccc4ccccc43)c2)cc1 | inactive | 4.18 µM (active) | 18.7 µM (active) | 20.9 µM (active) | – | 14.8 µM (active) and 10.3 µM (active) | 0.0526 µM (active) | 20.9 µM (active) | – | – | – | – | –
24 | Cc1cc(CN2CCN(c3c(Br)cnc4nc(-c5ccc(N6CCN(C)CC6)cc5)[nH]c34)CC2)no1 | inactive | 18.7 µM (active) | 0.935 µM (active) | 1.18 µM (active) | – | 0.92 µM (active) | – | – | – | – | – | – | –
25 | C1=CCOCc2cc(ccc2OCCN2CCCC2)Nc2nccc(n2)-c2cccc(c2)OCC1 | inactive | 4.69 µM (active) | 6.62 µM (active) | 7.43 µM (active) | 5.26 µM (active) | 3.32 µM (active) | 4.18 µM (active) | – | 2.09 µM (active) | 3.32 µM (active) | inactive | – | –
